Laboratory results: PMC9838217, “Structure of SALL4 zinc finger domain reveals link between AT-rich DNA binding and Okihiro syndrome”
Residue numbers refer to the chain shown, from its start.

Experiments:
Assay in all cases: HT-SELEX; high values mean tight binding
Details in all cases: protein: recombinant; vector His6-GST; dsDNA, one strand shown
SALL4 ZFC4 WT (HT-SELEX) = biological target: T1, SALL4 ZFC4 WT (HT-SELEX) (Mus musculus, UniProt Q8BX22 870-940)
T1 sequence: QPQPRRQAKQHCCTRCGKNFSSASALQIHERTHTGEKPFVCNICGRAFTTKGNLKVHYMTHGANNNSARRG
Method in brief: (§1)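 Library DNA (1.5 µg in cycle one, 200 ng in later cycles) was incubated with 1 µg of purified recombinant mouse SALL4 zinc finger cluster 4, residues 870–940, in 100 µl buffer (10 mM Tris–HCl pH 7.5, 50 mM NaCl, poly(dI-dC), DTT) at room temperature for 10 min. Up to 6 rounds of Ni2+ bead capture, washing, PCR amplification and reselection were run in triplicate. Reads from MiSeq sequencing were scanned for 6-mers. For each canonical k-mer, binding signal is its read fraction as fold change versus the original random library.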

[1] = biological target: T2, SALL4 ZFC4 R900W (HT-SELEX) (Mus musculus, UniProt Q8BX22 870-940, R900W)
T2 sequence: T1 sequence with R31W
Method in brief: as §1

[2] = biological target: T3, SALL4 ZFC4 G921D (HT-SELEX) (Mus musculus, UniProt Q8BX22 870-940, G921D)
T3 sequence: T1 sequence with G52D
Method in brief: as §1

| Sequence | binding signal (SALL4 ZFC4 WT (HT-SELEX)) [fold-change vs cycle 0] | binding signal [1] [fold-change vs cycle 0] | binding signal [2] [fold-change vs cycle 0] |
| --- | --- | --- | --- |
| AGTCAT | 1.45 ± 0.0471 | 1.53 ± 0.0494 | 1.46 ± 0.106 |
| TACCTA | 1.35 ± 0.0562 | 1.48 ± 0.0891 | 1.42 ± 0.0965 |
| ATAGCG | 0.516 ± 0.00601 | 0.55 ± 0.0156 | 0.681 ± 0.0378 |
| ACCCAG | 0.455 ± 0.0148 | 0.526 ± 0.0133 | 0.628 ± 0.0574 |
| AAATGA | 2.02 ± 0.088 | 1.91 ± 0.0687 | 1.75 ± 0.132 |
| CAACAG | 0.698 ± 0.0379 | 0.824 ± 0.0446 | 0.869 ± 0.0293 |
| ATAAGC | 1.34 ± 0.0651 | 1.21 ± 0.0666 | 1.22 ± 0.0552 |
| CCTACA | 0.76 ± 0.0346 | 0.876 ± 0.0282 | 0.919 ± 0.0351 |
| CTGCTC | 0.36 ± 0.0162 | 0.436 ± 0.00828 | 0.567 ± 0.028 |
| TAATAA | 5.02 ± 0.619 | 2.78 ± 0.312 | 2.32 ± 0.357 |
| CCCCTC | 0.31 ± 0.0217 | 0.35 ± 0.0216 | 0.456 ± 0.0591 |
| ACAAAA | 1.6 ± 0.0623 | 1.61 ± 0.0945 | 1.5 ± 0.125 |
| ACCGTC | 0.344 ± 0.0295 | 0.418 ± 0.0372 | 0.528 ± 0.0646 |
| ATGGGG | 0.486 ± 0.0322 | 0.546 ± 0.0309 | 0.615 ± 0.052 |
| ACTTGC | 0.656 ± 0.0276 | 0.723 ± 0.0488 | 0.815 ± 0.0179 |
| CGTACC | 0.409 ± 0.0203 | 0.467 ± 0.0146 | 0.564 ± 0.0582 |
| AGGAGG | 0.615 ± 0.0373 | 0.701 ± 0.0545 | 0.762 ± 0.023 |
| CTAAAA | 1.62 ± 0.0677 | 1.63 ± 0.131 | 1.51 ± 0.106 |
| TCTTCA | 1.42 ± 0.033 | 1.6 ± 0.094 | 1.48 ± 0.131 |
| CAACAC | 0.658 ± 0.0239 | 0.8 ± 0.0226 | 0.849 ± 0.0276 |

| Sequence | binding signal (SALL4 ZFC4 WT (HT-SELEX)) [fold-change vs cycle 0] | binding signal [1] [fold-change vs cycle 0] | binding signal [2] [fold-change vs cycle 0] |
| --- | --- | --- | --- |
| TCGACA | 0.525 ± 0.0359 | 0.609 ± 0.0106 | 0.731 ± 0.0296 |
| AATGAA | 2.19 ± 0.104 | 2.17 ± 0.105 | 1.89 ± 0.135 |
| AGTCAA | 1.21 ± 0.0262 | 1.409 ± 0.0091 | 1.34 ± 0.0532 |
| CTTTAC | 1.34 ± 0.0196 | 1.5 ± 0.0474 | 1.36 ± 0.0809 |
| TACGGA | 0.719 ± 0.0383 | 0.834 ± 0.0149 | 0.856 ± 0.0265 |
| ACTTAT | 2.49 ± 0.156 | 2.19 ± 0.135 | 1.9 ± 0.197 |
| ACTCAA | 1.26 ± 0.086 | 1.42 ± 0.0689 | 1.35 ± 0.0924 |
| TAGTGA | 1.4 ± 0.0384 | 1.53 ± 0.027 | 1.43 ± 0.107 |
| GGTTAC | 0.891 ± 0.0455 | 1.05 ± 0.0396 | 1.01 ± 0.0443 |
| CTTGAC | 0.777 ± 0.0347 | 0.934 ± 0.0128 | 0.981 ± 0.0363 |
| AGCCTC | 0.316 ± 0.0162 | 0.401 ± 0.0165 | 0.536 ± 0.0409 |
| CGTATA | 1.19 ± 0.0262 | 1.2 ± 0.0145 | 1.18 ± 0.0335 |
| ATCCAA | 1.28 ± 0.0363 | 1.37 ± 0.0499 | 1.32 ± 0.0492 |
| AACGGG | 0.4 ± 0.0225 | 0.466 ± 0.0176 | 0.54 ± 0.0483 |
| AGGGAA | 0.891 ± 0.0417 | 1.01 ± 0.045 | 0.989 ± 0.0164 |
| CAGATC | 0.723 ± 0.0477 | 0.849 ± 0.0155 | 0.964 ± 0.0486 |
| AAGGGG | 0.527 ± 0.0535 | 0.628 ± 0.0342 | 0.657 ± 0.0321 |
| ATACCC | 0.85 ± 0.0409 | 0.935 ± 0.04 | 0.962 ± 0.0418 |
| AGCCAA | 0.49 ± 0.0194 | 0.55 ± 0.00629 | 0.698 ± 0.0739 |
| ATCTGG | 0.78 ± 0.0274 | 0.839 ± 0.0522 | 0.901 ± 0.0524 |

| Sequence | binding signal (SALL4 ZFC4 WT (HT-SELEX)) [fold-change vs cycle 0] | binding signal [1] [fold-change vs cycle 0] | binding signal [2] [fold-change vs cycle 0] |
| --- | --- | --- | --- |
| AATGTG | 1.15 ± 0.0171 | 1.23 ± 0.0476 | 1.25 ± 0.0281 |
| GACAAC | 0.673 ± 0.0124 | 0.798 ± 0.0444 | 0.89 ± 0.0263 |
| CAATCG | 0.623 ± 0.00929 | 0.726 ± 0.0311 | 0.821 ± 0.0438 |
| CGTGAG | 0.437 ± 0.0456 | 0.501 ± 0.006 | 0.607 ± 0.0306 |
| ATAGCC | 0.53 ± 0.0341 | 0.6236 ± 0.00564 | 0.747 ± 0.062 |
| GTACTA | 1.24 ± 0.0382 | 1.37 ± 0.098 | 1.29 ± 0.0902 |
| ACGTTG | 0.659 ± 0.0218 | 0.753 ± 0.0161 | 0.822 ± 0.0177 |
| AAAGTC | 1.1 ± 0.0483 | 1.25 ± 0.0636 | 1.24 ± 0.0652 |
| GATCGA | 0.664 ± 0.0531 | 0.763 ± 0.0206 | 0.91 ± 0.0578 |
| GTAATA | 2.33 ± 0.177 | 2.09 ± 0.144 | 1.81 ± 0.189 |
| CTGTCC | 0.398 ± 0.039 | 0.493 ± 0.0175 | 0.587 ± 0.0324 |
| CAAGAC | 0.74 ± 0.0108 | 0.856 ± 0.0182 | 0.905 ± 0.036 |
| ATCAAG | 1.41 ± 0.0614 | 1.55 ± 0.0618 | 1.47 ± 0.0828 |
| CACAGG | 0.432 ± 0.00836 | 0.527 ± 0.0297 | 0.624 ± 0.0533 |
| CTTCTC | 0.952 ± 0.0502 | 1.11 ± 0.0917 | 1.07 ± 0.0618 |
| ACTCCG | 0.4 ± 0.00858 | 0.466 ± 0.0288 | 0.594 ± 0.0678 |
| ACTTTA | 1.93 ± 0.117 | 1.99 ± 0.146 | 1.75 ± 0.227 |
| GGACCA | 0.389 ± 0.0179 | 0.466 ± 0.011 | 0.557 ± 0.0733 |
| GATCCA | 0.791 ± 0.0326 | 0.883 ± 0.0218 | 0.996 ± 0.0315 |
| CATAGC | 0.663 ± 0.0317 | 0.746 ± 0.0368 | 0.844 ± 0.0408 |
